The full data set covers some 8,800 targets. This sample favours those with a hit. About 0.5% of all pairs of compound and target were hits.
Legend:
Assay in all cases: log2 fold change, soluble protein after heating vs DMSO (PISA); higher = thermal stabilisation; K562 lysate, 10 uM; active = over 0.2 and 3.5 SD of the protein, either way, in both replicates (recomputed)
[1] = compound: CS(=O)(=O)CCNCc1ccc(-c2ccc3ncnc(Nc4ccc(OCc5cccc(F)c5)c(Cl)c4)c3c2)o1 [lapatinib]
Method in brief: (§1)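 The values are log-two fold changes in thermal stability compared with solvent controls and come from duplicates. They were obtained by TMTpro 16plex LC-MS/MS, with channel sums equalised, on the supernatant after 21,000xg for 90 min. That supernatant came from crude K562 extract at 1 mg/mL protein treated with 10 μM compound for 30 min, heated for 3 min across 48°C-58°C, pooled and brought to 0.5% NP-40 at 4°C.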

[2] = compound: CS(=O)(=O)N1CCN(Cc2cc3nc(-c4cccc5[nH]ncc45)nc(N4CCOCC4)c3s2)CC1 [pictilisib]
Method in brief: as §1

[3] = compound: C[C@@H](Oc1cc(-c2cnn(C3CCNCC3)c2)cnc1N)c1c(Cl)ccc(F)c1Cl [crizotinib]
Method in brief: as §1

[4] = compound: C[C@H](C1=CC=C(C=C1)C(=O)NC2=C3C=CNC3=NC=C2)N
Method in brief: as §1

[5] = compound: C[C@H](Nc1ncnc2nc[nH]c12)c1cc2cccc(Cl)c2c(=O)n1-c1ccccc1 [duvelisib]
Method in brief: as §1

[6] = compound: Cc1cc(Nc2cc(CN3CCOCC3)c3nc(C)c(Cc4ccc(Cl)cc4F)n3n2)n[nH]1 [gandotinib]
Method in brief: as §1

[7] = compound: Cc1cc(Nc2cc(N3CCN(C)CC3)nc(Sc3ccc(NC(=O)C4CC4)cc3)n2)n[nH]1 [tozasertib]
Method in brief: as §1

[8] = compound: Cc1ccc(-n2nc(C(C)(C)C)cc2NC(=O)Nc2ccc(OCCN3CCOCC3)c3ccccc23)cc1 [doramapimod]
Method in brief: as §1

[9] = compound: Cc1ccc(NC(=O)c2ccc(CN3CC[C@H](N(C)C)C3)c(C(F)(F)F)c2)cc1Nc1nccc(-c2cncnc2)n1 [bafetinib]
Method in brief: as §1

[10] = compound: Cc1cccc(CC(=O)N2CCc3c2ccc(-c2cn(C)c4ncnc(N)c24)c3F)n1
Method in brief: as §1

[11] = compound: Cc1cn(-c2cc(NC(=O)c3ccc(C)c(Nc4nccc(-c5cccnc5)n4)c3)cc(C(F)(F)F)c2)cn1 [nilotinib]
Method in brief: as §1

[12] = compound: Cc1nc(Nc2n[nH]c3c2CN(C(=O)N[C@H](CN(C)C)c2ccccc2)C3(C)C)c2sccc2n1
Method in brief: as §1

[13] = compound: Cc1nc(Nc2ncc(C(=O)Nc3c(C)cccc3Cl)s2)cc(N2CCN(CCO)CC2)n1 [dasatinib]
Method in brief: as §1

[14] = compound: Cc1ncc(-c2ccnc(Nc3ccc(S(C)(=O)=O)cc3)n2)n1C(C)C
Method in brief: as §1

[15] = compound: Cn1cc(-c2ccc3c(c2)CCN3C(=O)Cc2cccc(C(F)(F)F)c2)c2c(N)ncnc21
Method in brief: as §1

[16] = compound: Cn1cc(CNCC2CCN(c3ncc(C(=O)NO)cn3)CC2)c2ccccc21 [quisinostat]
Method in brief: as §1

[17] = compound: Cn1cncc1[C@@](N)(c1ccc(Cl)cc1)c1ccc2c(c1)c(-c1cccc(Cl)c1)cc(=O)n2C [tipifarnib]
Method in brief: as §1

[18] = compound: NC(=O)Nc1cc(-c2cccc(F)c2)sc1C(=O)N[C@H]1CCCNC1
Method in brief: as §1

[19] = compound: NC(=O)c1cnc(N[C@@H]2CCCC[C@@H]2N)nc1Nc1cccc(-n2nccn2)c1
Method in brief: as §1

[20] = compound: NC1(c2ccc(-c3nc4ccn5c(=O)[nH]nc5c4cc3-c3ccccc3)cc2)CCC1
Method in brief: as §1

Measured: log2 fold change

MPZL1 (UniProt O95297)
Sequence of UniProt O95297 (O95297 whole entry, looked up): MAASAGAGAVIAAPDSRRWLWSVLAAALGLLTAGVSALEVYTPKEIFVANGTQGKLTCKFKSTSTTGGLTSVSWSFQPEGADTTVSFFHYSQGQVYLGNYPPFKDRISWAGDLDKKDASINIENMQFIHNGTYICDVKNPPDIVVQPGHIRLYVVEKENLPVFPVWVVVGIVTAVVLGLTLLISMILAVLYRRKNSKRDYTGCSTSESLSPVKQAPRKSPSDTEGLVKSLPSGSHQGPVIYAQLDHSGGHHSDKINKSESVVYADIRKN
inactive: [1] -0.006 | [2] -0.026 | [3] 0.074 | [4] 0.132 | [5] 0.001 | [6] -0.009 | [7] -0.029 | [8] -0.087 | [9] -0.027 | [10] -0.107 | [11] -0.03 | [12] 0.032 | [13] 0.033 | [14] -0.014 | [15] 0.018 | [16] 0.071 | [17] 0.035 | [18] -0.02 | [19] 0.026 | [20] 0.028

LUZP1 (UniProt Q86V48)
Sequence of UniProt Q86V48 (Q86V48 whole entry, looked up): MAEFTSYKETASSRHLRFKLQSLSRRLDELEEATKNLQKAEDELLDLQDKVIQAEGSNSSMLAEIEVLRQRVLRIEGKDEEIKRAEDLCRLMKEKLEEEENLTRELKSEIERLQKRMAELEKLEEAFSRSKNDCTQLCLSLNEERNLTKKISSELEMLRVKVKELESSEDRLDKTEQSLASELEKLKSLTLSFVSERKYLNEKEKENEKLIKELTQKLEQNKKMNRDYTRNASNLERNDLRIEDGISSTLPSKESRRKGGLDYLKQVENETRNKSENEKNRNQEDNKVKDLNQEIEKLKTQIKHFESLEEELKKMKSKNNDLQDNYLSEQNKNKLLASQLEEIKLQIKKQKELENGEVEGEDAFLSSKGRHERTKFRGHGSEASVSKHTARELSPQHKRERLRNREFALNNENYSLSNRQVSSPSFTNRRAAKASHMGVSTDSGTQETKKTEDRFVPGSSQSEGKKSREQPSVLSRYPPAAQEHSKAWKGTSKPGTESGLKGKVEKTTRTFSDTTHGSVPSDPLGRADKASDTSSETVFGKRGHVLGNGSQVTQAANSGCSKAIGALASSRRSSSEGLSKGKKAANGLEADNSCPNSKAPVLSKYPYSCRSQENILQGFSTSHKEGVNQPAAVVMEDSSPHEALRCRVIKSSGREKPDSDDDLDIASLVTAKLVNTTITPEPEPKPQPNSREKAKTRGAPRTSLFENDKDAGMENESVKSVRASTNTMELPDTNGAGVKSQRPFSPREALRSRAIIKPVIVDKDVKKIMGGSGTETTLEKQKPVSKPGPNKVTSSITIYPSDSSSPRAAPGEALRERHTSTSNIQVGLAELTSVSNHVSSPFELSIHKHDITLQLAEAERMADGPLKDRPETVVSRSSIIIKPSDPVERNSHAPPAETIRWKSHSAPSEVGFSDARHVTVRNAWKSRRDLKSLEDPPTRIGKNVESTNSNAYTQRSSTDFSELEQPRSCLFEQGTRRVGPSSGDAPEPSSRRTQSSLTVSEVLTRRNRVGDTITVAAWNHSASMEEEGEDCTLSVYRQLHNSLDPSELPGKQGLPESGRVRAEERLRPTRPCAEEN
inactive: [1] -0.006 | [2] -0.02 | [3] -0.012 | [4] 0.008 | [5] -0.026 | [6] 0.036 | [7] -0.011 | [8] -0.009 | [9] -0.034 | [10] -0.011 | [11] 0.013 | [12] -0.046 | [13] -0.004 | [14] -0.02 | [15] 0.062 | [16] -0.03 | [17] -0.005 | [18] 0.109 | [19] 0.01 | [20] 0.027

MAD2L2 (UniProt Q9UI95)
inactive: [1] -0.003 | [2] 0.058 | [3] -0.142 | [4] -0.008 | [5] -0.001 | [6] -0.127 | [7] 0.042 | [8] 0.022 | [9] -0.11 | [10] 0.073 | [11] 0.031 | [12] -0.029 | [13] -0.064 | [14] 0.006 | [15] -0.035 | [16] -0.231 | [17] -0.015 | [18] 0.064 | [19] 0.117 | [20] -0.065

LSM8 (UniProt O95777)
Sequence of UniProt O95777 (O95777 whole entry, looked up): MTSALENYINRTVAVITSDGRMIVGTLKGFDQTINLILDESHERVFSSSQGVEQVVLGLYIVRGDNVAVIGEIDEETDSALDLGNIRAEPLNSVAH
inactive: [1] -0.005 | [2] -0.067 | [3] 0.02 | [4] -0.028 | [5] 0.002 | [6] 0.007 | [7] 0.037 | [8] 0.016 | [9] 0.176 | [10] 0.026 | [11] 0.132 | [12] 0 | [13] 0.012 | [14] 0.045 | [15] 0.004 | [16] -0.043 | [17] 0.048 | [18] -0.02 | [19] -0.035 | [20] 0.033

KNOP1 (UniProt Q1ED39)
Sequence of UniProt Q1ED39 (Q1ED39 whole entry, looked up): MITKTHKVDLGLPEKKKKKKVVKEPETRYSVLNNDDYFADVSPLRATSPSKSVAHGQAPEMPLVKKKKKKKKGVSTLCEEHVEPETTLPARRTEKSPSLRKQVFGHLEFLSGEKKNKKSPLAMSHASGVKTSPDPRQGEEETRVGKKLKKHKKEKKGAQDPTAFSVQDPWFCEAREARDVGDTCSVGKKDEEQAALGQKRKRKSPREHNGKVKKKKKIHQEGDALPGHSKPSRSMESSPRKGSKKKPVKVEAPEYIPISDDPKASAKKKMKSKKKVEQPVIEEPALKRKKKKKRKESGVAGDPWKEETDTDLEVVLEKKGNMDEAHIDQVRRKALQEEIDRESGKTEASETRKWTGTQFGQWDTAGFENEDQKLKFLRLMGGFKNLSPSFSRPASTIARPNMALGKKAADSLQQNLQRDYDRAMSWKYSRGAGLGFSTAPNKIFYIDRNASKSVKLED
inactive: [1] -0.046 | [2] 0.03 | [3] -0.068 | [4] 0.004 | [5] 0.022 | [6] 0.027 | [7] -0.085 | [8] 0.1 | [9] -0.06 | [10] -0.011 | [11] -0.09 | [12] 0.055 | [13] -0.028 | [14] -0.095 | [15] -0.001 | [16] -0.169 | [17] -0.01 | [18] 0.007 | [19] 0.048 | [20] -0.062

MGST3 (UniProt O14880)
inactive: [1] 0.01 | [2] -0.017 | [3] 0.004 | [4] 0.23 | [5] -0.02 | [6] -0.078 | [7] -0.035 | [8] -0.025 | [9] -0.048 | [10] -0.087 | [11] 0.024 | [12] 0.016 | [13] 0.029 | [14] -0.019 | [15] -0.062 | [16] 0.016 | [17] -0.014 | [18] 0.009 | [19] -0.013 | [20] -0.031

MOCS1 isoform 8 (UniProt Q9NZB8)
Sequence of UniProt Q9NZB8 (Q9NZB8 whole entry, looked up): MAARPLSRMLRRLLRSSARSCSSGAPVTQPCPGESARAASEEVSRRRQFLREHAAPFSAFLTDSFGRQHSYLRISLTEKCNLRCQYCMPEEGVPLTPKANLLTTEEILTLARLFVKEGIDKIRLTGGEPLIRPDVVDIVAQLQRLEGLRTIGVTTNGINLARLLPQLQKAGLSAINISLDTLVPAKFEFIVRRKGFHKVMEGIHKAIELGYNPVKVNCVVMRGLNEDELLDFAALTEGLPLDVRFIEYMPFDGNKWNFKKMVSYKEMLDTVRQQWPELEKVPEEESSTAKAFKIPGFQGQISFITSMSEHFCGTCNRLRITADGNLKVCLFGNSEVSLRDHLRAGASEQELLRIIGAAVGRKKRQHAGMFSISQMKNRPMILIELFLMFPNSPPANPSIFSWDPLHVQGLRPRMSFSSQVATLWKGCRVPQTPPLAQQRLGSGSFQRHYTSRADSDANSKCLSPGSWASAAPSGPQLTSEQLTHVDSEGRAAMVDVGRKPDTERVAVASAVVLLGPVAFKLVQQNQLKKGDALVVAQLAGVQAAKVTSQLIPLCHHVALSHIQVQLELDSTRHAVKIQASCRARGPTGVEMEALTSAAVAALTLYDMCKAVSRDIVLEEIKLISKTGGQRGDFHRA
inactive: [1] -0.022 | [2] -0.003 | [3] -0.046 | [4] -0.078 | [5] 0 | [6] 0.012 | [7] 0.11 | [8] 0.018 | [9] -0.032 | [10] 0.04 | [11] 0.188 | [12] -0.03 | [13] 0.074 | [14] 0.227 | [15] -0.013 | [16] -0.082 | [17] -0.231 | [18] 0.093 | [19] 0.021 | [20] -0.033

MARK2 (UniProt E9PC69)
inactive: [1] 0.003 | [2] 0.052 | [3] -0.14 | [4] 0.131 | [5] -0.068 | [6] -0.166 | [7] -0.233 | [8] 0.075 | [9] -0.071 | [10] 0.025 | [11] 0.019 | [12] 0.034 | [13] -0.03 | [14] 0.012 | [15] -0.047 | [16] 0.031 | [17] -0.019 | [18] -0.065 | [19] 0.002 | [20] -0.183

MAPKAPK5 (UniProt Q8IW41)
inactive: [1] 0.05 | [2] -0.008 | [3] -0.085 | [4] 0.111 | [5] 0.04 | [6] -0.07 | [7] -0.004 | [8] 0.015 | [9] 0.019 | [10] -0.053 | [11] -0.003 | [12] 0.056 | [13] 0.011 | [14] 0.064 | [15] 0.024 | [16] -0.222 | [17] -0.065 | [19] -0.006 | [20] -0.006
active: [18] 0.519

MPP1 (UniProt Q00013)
Sequence of UniProt Q00013 (Q00013 whole entry, looked up): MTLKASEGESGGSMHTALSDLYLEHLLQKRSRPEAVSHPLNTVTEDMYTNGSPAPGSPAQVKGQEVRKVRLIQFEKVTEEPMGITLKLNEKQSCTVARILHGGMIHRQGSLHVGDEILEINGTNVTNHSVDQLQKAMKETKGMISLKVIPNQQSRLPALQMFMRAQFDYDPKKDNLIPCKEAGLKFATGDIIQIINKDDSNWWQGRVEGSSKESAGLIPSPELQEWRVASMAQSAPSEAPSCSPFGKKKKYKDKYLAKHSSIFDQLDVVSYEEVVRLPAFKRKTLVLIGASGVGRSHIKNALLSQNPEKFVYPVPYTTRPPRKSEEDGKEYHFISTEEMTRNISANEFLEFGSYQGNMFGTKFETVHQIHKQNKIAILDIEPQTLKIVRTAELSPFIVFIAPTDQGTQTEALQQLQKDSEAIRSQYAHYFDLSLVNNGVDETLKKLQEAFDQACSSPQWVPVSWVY
inactive: [1] 0.006 | [2] 0.016 | [3] 0.001 | [4] -0.006 | [5] 0.012 | [6] -0.008 | [7] 0.017 | [8] 0.006 | [9] -0.015 | [10] 0.001 | [11] -0.017 | [12] -0.014 | [13] -0.011 | [14] 0.011 | [15] 0.007 | [16] 0.017 | [17] 0 | [18] 0.024 | [19] 0.017 | [20] 0

MED25 isoform 3 (UniProt Q71SY5)
Sequence of UniProt Q71SY5 (Q71SY5 whole entry, looked up): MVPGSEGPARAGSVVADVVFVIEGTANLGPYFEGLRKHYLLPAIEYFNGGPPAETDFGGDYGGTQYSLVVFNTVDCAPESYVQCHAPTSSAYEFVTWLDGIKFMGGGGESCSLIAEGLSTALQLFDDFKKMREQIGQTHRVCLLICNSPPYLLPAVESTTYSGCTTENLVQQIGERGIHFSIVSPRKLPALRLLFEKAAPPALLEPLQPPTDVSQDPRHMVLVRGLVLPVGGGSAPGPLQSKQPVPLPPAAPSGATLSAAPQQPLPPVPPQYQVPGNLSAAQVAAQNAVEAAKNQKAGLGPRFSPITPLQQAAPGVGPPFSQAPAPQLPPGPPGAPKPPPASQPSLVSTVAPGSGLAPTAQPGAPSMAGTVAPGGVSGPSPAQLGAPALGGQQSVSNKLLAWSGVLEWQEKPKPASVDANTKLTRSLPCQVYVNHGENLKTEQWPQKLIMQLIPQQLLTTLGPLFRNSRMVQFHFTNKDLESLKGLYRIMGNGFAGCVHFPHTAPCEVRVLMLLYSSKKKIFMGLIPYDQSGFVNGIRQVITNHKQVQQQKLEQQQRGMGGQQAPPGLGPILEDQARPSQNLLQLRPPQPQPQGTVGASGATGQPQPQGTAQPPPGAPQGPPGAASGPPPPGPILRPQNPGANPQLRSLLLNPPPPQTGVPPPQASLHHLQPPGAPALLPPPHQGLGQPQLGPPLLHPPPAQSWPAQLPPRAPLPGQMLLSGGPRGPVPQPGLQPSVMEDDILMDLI
inactive: [1] 0.018 | [2] -0.05 | [3] -0.05 | [4] 0.053 | [5] 0.063 | [6] -0.095 | [7] -0.109 | [8] -0.042 | [9] -0.023 | [10] -0.052 | [11] 0.132 | [12] 0.026 | [13] -0.039 | [14] 0.097 | [15] -0.017 | [16] -0.008 | [17] -0.024 | [18] 0.029 | [19] -0.013 | [20] -0.073

MAPK8 isoform 3 (UniProt P45983)
inactive: [1] -0.042 | [2] 0.192 | [3] -0.089 | [4] -0.022 | [5] -0.07 | [6] 0.281 | [7] -0.007 | [8] -0.049 | [9] -0.014 | [10] -0.037 | [11] 0.051 | [12] -0.007 | [13] 0.054 | [15] 0.07 | [16] -0.139 | [17] 0.006 | [18] 0.093 | [19] 0.115 | [20] -0.062
active: [14] 0.326

MCMBP (UniProt Q9BTE3)
Sequence of UniProt Q9BTE3 (Q9BTE3 whole entry, looked up): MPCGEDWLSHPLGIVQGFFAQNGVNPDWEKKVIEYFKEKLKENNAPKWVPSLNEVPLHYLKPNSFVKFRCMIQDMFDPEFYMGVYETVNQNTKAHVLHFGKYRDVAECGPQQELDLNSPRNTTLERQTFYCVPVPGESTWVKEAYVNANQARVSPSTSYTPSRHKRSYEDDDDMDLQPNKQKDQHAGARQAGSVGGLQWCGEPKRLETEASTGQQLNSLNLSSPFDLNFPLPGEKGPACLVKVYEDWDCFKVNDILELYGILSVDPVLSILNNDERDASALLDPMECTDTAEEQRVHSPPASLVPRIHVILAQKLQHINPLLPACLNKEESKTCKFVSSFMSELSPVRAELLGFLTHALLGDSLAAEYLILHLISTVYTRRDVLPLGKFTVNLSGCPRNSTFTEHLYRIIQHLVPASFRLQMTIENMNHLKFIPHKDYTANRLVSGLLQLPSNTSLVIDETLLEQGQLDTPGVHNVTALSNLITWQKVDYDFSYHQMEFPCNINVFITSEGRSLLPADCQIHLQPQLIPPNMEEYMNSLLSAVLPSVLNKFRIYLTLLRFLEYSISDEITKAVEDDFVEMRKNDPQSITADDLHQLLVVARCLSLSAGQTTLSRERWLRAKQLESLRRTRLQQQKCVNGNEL
inactive: [1] 0.008 | [2] -0.027 | [3] -0.032 | [4] 0.048 | [5] 0.002 | [6] -0.083 | [7] -0.007 | [8] -0.001 | [9] -0.007 | [10] -0.048 | [11] -0.01 | [12] -0.008 | [13] -0.031 | [14] -0.028 | [15] 0.008 | [16] -0.039 | [17] 0.024 | [18] 0.039 | [19] 0.014 | [20] -0.033

KNSTRN (UniProt Q9Y448)
inactive: [1] 0.013 | [2] 0.05 | [3] 0.029 | [4] 0.065 | [5] -0.009 | [6] -0.024 | [7] 0.026 | [8] -0.052 | [9] 0.024 | [10] -0.056 | [11] 0.012 | [12] 0.03 | [13] -0.048 | [14] -0.071 | [15] -0.005 | [16] 0.165 | [17] 0.033 | [18] -0.02 | [19] -0.002 | [20] -0.01

KLC2 (UniProt Q9H0B6)
Sequence of UniProt Q9H0B6 (Q9H0B6 whole entry, looked up): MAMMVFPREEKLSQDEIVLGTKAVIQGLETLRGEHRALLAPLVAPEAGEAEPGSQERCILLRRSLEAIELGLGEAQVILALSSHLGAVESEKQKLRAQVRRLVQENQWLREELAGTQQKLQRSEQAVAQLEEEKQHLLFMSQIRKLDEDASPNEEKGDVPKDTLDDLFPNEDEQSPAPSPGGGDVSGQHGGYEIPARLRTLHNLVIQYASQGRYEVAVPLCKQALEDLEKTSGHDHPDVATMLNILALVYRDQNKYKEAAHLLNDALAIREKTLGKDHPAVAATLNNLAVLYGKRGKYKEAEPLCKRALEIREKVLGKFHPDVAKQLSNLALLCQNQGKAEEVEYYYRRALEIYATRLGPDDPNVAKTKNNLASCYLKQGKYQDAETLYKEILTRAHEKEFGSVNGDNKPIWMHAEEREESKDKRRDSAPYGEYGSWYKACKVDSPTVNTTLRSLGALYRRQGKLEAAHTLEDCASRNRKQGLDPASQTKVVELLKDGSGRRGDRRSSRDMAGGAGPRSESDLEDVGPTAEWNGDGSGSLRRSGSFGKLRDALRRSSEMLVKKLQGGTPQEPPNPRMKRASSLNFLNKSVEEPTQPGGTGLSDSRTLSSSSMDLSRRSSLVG
inactive: [1] -0.012 | [2] -0.057 | [3] -0.047 | [4] 0.025 | [5] -0.031 | [6] -0.145 | [7] 0.012 | [8] 0.065 | [9] -0.043 | [10] 0.074 | [11] 0.016 | [12] 0.013 | [13] -0.062 | [14] 0.067 | [15] 0.041 | [16] -0.017 | [17] 0.063 | [18] 0.012 | [19] 0.013 | [20] -0.036

LRCH3 (UniProt Q96II8)
inactive: [1] -0.008 | [2] -0.08 | [3] -0.114 | [4] -0.046 | [5] -0.012 | [6] 0.027 | [7] 0.012 | [8] 0.099 | [9] -0.104 | [10] 0.059 | [11] -0.003 | [12] -0.029 | [13] -0.095 | [14] 0.064 | [15] 0.038 | [16] -0.16 | [17] -0.029 | [18] -0.005 | [19] 0.011 | [20] -0.025
